# Results reported in article PMC7862700, “An all-to-all approach to the identification of sequence-specific readers for epigenetic DNA modifications on cytosine”.
# Tests used:
# Test in all cases: DAPPL (digital affinity profiling via proximity ligation, sequencing); 10 mM Tris-HCl pH 7.5, 50 mM NaCl, 1 mM DTT, 4% glycerol, room temperature, 30 min; GST-TFs on glutathione beads, 16-mer random dsDNA library, 0.1% formaldehyde crosslink after washing; high values mean tight binding
# FLI1 = target: T1, FLI1 (Homo sapiens, UniProt Q01543 1-452); details: protein: recombinant; tags: N-terminal GST; dsDNA, one strand shown
# T1 sequence: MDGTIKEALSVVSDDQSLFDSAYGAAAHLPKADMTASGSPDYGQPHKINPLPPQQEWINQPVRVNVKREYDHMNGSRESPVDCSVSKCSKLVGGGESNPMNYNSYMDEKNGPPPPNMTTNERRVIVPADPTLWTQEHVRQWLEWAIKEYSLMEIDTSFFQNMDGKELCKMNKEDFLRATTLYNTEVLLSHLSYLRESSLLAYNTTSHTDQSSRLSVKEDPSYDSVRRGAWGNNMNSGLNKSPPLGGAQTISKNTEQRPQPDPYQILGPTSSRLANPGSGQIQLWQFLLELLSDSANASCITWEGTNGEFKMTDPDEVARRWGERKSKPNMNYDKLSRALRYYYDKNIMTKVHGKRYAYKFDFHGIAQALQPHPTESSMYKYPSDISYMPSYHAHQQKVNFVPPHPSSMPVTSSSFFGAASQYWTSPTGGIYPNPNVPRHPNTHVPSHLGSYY
# Outline: (§1)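 GST fusions of human transcription factors were expressed in yeast and captured with glutathione beads. Once given DNA barcodes and pooled alongside a tag-only sample, they were incubated for 30 min at room temperature with 200 nmole of a random double-stranded 16-mer DNA library in Tris/NaCl/DTT/glycerol buffer, then washed, crosslinked (0.1% formaldehyde), proximity-ligated, PCR-amplified and sequenced on an Illumina NextSeq500. The binding signal of each hexamer is its read frequency for a factor divided by its frequency for the tag-only sample.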
# ELK1 = target: T2, ELK1 (Homo sapiens, UniProt P19419 1-428); details: protein: recombinant; tags: N-terminal GST; dsDNA, one strand shown
# T2 sequence: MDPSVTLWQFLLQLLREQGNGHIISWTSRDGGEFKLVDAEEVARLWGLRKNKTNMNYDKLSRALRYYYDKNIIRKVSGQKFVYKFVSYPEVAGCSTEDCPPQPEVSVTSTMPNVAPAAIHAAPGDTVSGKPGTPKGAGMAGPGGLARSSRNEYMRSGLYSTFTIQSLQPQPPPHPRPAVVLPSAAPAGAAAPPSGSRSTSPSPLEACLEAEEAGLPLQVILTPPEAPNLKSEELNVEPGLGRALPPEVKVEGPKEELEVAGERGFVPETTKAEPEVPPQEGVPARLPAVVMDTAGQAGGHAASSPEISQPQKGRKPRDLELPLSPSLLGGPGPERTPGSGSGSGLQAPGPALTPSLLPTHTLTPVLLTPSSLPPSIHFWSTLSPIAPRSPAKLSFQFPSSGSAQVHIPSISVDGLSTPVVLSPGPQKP
# Outline: as §1
# GABPA = target: T3, GABPA (Homo sapiens, UniProt Q06546 1-454); details: protein: recombinant; tags: N-terminal GST; dsDNA, one strand shown
# T3 sequence: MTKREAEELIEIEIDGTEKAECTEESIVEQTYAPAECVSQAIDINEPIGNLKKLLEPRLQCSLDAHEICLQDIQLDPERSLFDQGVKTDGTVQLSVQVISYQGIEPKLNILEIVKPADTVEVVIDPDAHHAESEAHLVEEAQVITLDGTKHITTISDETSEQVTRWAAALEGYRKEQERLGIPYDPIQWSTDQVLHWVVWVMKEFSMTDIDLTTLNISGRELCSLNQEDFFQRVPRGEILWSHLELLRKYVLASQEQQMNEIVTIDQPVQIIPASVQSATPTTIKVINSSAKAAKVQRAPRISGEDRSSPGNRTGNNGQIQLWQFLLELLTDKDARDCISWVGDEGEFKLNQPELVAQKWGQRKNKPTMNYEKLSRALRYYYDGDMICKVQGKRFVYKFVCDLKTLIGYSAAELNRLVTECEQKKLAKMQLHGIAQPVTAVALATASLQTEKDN
# Outline: as §1
# ERG = target: T4, ERG (Homo sapiens, UniProt P11308 1-479); details: protein: recombinant; tags: N-terminal GST; dsDNA, one strand shown
# T4 sequence: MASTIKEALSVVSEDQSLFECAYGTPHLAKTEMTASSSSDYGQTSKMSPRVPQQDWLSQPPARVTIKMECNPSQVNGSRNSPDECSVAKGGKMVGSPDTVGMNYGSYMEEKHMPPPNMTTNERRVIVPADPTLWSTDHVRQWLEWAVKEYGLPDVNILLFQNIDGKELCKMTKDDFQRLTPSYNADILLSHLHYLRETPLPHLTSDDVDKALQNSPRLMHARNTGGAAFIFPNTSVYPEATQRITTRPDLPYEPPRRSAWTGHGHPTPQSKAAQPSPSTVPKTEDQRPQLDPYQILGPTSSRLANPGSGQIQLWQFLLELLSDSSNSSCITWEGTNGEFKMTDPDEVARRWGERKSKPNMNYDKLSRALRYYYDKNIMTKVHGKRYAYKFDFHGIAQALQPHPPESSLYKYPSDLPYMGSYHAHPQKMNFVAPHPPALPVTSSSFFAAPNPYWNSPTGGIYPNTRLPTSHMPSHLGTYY
# Outline: as §1
# ELF1 = ELF1 (Homo sapiens, UniProt P32519 1-619); details: protein: recombinant; tags: N-terminal GST; dsDNA, one strand shown
# Outline: as §1
# EHF = target: T5, EHF (Homo sapiens, UniProt Q9NZC4 1-300); details: protein: recombinant; tags: N-terminal GST; dsDNA, one strand shown
# T5 sequence: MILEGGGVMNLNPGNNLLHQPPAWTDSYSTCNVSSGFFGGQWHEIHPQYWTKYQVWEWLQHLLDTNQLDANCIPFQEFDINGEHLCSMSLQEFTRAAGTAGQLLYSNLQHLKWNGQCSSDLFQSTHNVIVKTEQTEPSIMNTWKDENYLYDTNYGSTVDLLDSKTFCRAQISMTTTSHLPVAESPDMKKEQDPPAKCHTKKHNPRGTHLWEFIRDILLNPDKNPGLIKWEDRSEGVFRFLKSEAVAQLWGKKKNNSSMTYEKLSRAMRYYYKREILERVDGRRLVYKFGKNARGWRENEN
# Outline: as §1
# SPI1 = SPI1 (Homo sapiens, UniProt P17947 1-270); details: protein: recombinant; tags: N-terminal GST; dsDNA, one strand shown
# Outline: as §1
# SPIB = SPIB (Homo sapiens, UniProt Q01892 1-262); details: protein: recombinant; tags: N-terminal GST; dsDNA, one strand shown
# Outline: as §1
# ELK3 = target: T6, ELK3 (Homo sapiens, UniProt P41970 1-407); details: protein: recombinant; tags: N-terminal GST; dsDNA, one strand shown
# T6 sequence: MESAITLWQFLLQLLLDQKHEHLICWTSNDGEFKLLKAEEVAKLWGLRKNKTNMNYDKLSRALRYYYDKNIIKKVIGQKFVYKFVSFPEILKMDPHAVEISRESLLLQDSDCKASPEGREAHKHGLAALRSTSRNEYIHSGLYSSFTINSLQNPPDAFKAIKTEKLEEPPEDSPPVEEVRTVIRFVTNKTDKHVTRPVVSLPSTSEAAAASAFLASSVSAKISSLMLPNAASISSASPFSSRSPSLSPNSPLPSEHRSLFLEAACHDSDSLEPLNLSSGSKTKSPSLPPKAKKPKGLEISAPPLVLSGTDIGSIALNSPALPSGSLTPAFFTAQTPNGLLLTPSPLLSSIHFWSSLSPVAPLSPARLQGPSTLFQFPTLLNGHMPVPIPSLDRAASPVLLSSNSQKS
# Outline: as §1
# FEV = target: T7, FEV (Homo sapiens, UniProt Q99581 1-238); details: protein: recombinant; tags: N-terminal GST; dsDNA, one strand shown
# T7 sequence: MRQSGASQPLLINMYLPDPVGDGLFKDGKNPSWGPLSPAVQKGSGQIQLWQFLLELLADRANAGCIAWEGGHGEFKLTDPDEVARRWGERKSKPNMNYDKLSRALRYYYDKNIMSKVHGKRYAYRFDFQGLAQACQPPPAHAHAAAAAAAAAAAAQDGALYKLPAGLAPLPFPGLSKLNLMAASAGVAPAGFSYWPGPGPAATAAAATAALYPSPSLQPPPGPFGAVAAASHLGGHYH
# Outline: as §1
# ETV5 = ETV5 (Homo sapiens, UniProt P41161 1-510); details: protein: recombinant; tags: N-terminal GST; dsDNA, one strand shown
# Outline: as §1
# HSF1 = HSF1 (Homo sapiens, UniProt Q00613 1-529); details: protein: recombinant; tags: N-terminal GST; chain copies: 3; dsDNA, one strand shown
# Outline: as §1
# SPIC = target: T8, SPIC (Homo sapiens, UniProt Q8N5J4 1-248); details: protein: recombinant; tags: N-terminal GST; dsDNA, one strand shown
# T8 sequence: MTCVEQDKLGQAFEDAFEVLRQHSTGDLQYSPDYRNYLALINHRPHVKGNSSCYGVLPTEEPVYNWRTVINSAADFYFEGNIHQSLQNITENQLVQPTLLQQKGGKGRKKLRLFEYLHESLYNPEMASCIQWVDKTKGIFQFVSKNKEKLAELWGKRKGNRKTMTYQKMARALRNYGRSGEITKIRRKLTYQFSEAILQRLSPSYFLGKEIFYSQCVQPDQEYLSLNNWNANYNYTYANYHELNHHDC
# Outline: as §1
# ELF4 = ELF4 (Homo sapiens, UniProt Q99607 1-663); details: protein: recombinant; tags: N-terminal GST; dsDNA, one strand shown
# Outline: as §1
# ELK4 = target: T9, ELK4 (Homo sapiens, UniProt P28324-2 1-405); details: protein: recombinant; tags: N-terminal GST; dsDNA, one strand shown
# T9 sequence: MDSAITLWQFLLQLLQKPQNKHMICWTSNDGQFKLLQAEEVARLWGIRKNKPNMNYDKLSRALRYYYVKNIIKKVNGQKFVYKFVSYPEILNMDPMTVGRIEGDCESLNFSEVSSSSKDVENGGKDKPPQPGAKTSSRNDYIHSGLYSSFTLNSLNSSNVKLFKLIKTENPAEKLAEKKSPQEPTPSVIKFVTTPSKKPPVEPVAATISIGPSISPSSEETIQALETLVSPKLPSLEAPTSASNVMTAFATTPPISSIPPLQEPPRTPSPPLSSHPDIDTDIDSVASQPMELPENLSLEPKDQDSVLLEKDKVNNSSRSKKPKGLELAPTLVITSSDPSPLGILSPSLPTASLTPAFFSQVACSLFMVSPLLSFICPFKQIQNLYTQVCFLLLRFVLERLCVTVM
# Outline: as §1
# ETV2 = target: T10, ETV2 (Homo sapiens, UniProt O00321 1-342); details: protein: recombinant; tags: N-terminal GST; dsDNA, one strand shown
# T10 sequence: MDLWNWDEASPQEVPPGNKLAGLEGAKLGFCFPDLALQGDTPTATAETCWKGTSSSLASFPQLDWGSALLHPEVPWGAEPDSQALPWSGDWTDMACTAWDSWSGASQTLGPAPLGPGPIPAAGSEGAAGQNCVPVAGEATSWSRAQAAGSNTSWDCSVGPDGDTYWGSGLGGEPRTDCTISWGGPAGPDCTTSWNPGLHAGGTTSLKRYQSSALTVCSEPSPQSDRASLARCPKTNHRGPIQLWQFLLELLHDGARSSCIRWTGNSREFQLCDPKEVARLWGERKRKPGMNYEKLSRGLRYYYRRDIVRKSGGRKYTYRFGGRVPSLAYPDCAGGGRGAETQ
# Outline: as §1
# ELF3 = target: T11, ELF3 (Homo sapiens, UniProt P78545 1-371); details: protein: recombinant; tags: N-terminal GST; dsDNA, one strand shown
# T11 sequence: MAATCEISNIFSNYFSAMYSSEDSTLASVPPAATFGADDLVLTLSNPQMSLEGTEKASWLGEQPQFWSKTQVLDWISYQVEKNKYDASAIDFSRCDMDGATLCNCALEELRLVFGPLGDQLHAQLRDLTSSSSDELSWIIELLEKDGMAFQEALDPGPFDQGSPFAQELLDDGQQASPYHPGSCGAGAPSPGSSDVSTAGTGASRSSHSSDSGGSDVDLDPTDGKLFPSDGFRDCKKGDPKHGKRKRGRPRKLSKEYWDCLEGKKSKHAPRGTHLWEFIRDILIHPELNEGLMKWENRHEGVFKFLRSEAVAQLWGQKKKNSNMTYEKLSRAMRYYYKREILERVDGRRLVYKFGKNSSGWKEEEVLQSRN
# Outline: as §1
# CRX = CRX (Homo sapiens, UniProt O43186 1-299); details: protein: recombinant; tags: N-terminal GST; dsDNA, one strand shown
# Outline: as §1
# ETV1 = ETV1 (Homo sapiens, UniProt P50549 1-477); details: protein: recombinant; tags: N-terminal GST; dsDNA, one strand shown
# Outline: as §1
# Sequence of ETV5 (P41161 whole entry): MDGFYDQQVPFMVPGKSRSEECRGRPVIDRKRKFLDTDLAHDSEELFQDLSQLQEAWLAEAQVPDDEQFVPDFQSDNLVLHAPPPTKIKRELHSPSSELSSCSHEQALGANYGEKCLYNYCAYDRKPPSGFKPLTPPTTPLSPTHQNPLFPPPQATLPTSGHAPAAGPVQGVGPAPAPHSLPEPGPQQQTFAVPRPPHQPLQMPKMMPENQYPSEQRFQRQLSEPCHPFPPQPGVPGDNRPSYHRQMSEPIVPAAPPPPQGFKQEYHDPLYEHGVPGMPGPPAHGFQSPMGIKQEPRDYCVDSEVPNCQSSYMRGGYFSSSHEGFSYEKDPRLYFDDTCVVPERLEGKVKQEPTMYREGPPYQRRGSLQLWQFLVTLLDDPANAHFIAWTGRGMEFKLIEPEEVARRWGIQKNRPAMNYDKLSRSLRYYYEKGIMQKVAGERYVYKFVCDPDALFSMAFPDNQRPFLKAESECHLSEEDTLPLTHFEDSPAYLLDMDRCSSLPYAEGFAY
# Sequence of ELF1 (P32519 whole entry): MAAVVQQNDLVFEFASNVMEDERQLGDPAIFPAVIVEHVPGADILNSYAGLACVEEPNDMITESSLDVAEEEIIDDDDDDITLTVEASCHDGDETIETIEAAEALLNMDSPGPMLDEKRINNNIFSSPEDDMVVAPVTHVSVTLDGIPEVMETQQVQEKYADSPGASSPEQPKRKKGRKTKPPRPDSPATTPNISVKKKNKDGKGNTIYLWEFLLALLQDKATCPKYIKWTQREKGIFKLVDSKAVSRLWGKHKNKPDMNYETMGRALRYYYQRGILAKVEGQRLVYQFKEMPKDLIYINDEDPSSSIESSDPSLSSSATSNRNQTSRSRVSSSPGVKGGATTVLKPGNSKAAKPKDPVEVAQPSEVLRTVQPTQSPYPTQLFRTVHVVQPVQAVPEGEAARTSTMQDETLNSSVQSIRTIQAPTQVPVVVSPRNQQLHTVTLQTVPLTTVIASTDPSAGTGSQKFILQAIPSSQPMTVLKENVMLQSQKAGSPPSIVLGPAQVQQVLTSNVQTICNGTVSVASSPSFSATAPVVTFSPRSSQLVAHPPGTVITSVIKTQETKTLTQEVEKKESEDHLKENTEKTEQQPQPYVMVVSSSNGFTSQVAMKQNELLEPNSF
# Sequence of SPIB (Q01892 whole entry): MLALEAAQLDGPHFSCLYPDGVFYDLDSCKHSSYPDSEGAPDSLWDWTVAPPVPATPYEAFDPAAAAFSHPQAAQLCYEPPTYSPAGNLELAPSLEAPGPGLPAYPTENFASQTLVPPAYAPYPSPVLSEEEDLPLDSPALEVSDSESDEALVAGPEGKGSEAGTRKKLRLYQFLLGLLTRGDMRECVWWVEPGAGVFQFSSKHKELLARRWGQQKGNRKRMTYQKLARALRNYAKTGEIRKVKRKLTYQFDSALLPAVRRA
# Sequence of ETV1 (P50549 whole entry): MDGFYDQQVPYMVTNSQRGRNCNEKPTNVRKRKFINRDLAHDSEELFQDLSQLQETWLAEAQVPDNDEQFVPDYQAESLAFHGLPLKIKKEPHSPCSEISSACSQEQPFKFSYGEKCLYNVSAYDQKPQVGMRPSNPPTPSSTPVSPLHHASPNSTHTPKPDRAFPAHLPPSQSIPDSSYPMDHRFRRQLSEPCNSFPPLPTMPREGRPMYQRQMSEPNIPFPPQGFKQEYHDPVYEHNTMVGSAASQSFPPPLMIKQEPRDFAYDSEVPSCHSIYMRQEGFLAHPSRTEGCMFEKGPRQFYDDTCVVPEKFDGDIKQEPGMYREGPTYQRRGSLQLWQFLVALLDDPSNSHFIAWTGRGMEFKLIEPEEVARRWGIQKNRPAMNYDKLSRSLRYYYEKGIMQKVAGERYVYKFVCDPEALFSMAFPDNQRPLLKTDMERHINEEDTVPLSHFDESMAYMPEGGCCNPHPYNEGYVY
# Sequence of CRX (O43186 whole entry): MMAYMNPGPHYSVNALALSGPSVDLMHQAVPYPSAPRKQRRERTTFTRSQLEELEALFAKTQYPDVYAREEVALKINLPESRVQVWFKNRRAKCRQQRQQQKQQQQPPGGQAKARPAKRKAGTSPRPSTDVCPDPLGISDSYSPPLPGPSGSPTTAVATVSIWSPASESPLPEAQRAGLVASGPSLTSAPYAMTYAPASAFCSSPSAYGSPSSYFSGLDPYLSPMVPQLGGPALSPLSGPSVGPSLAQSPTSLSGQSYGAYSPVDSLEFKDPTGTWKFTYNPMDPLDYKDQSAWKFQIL
# Sequence of HSF1 (Q00613 whole entry): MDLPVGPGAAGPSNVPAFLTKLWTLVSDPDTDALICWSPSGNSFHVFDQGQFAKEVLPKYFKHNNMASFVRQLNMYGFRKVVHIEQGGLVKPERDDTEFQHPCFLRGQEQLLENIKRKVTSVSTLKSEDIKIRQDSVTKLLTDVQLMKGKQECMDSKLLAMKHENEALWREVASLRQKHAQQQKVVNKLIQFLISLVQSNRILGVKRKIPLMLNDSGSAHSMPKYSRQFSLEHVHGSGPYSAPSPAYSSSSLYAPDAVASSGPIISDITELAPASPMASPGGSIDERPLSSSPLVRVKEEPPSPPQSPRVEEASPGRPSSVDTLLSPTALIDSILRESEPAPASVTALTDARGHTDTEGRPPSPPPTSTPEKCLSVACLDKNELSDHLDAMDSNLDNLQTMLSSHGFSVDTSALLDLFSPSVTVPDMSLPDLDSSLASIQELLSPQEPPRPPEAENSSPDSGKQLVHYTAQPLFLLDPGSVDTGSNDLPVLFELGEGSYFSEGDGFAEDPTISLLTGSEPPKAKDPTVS
# Sequence of ELF4 (Q99607 whole entry): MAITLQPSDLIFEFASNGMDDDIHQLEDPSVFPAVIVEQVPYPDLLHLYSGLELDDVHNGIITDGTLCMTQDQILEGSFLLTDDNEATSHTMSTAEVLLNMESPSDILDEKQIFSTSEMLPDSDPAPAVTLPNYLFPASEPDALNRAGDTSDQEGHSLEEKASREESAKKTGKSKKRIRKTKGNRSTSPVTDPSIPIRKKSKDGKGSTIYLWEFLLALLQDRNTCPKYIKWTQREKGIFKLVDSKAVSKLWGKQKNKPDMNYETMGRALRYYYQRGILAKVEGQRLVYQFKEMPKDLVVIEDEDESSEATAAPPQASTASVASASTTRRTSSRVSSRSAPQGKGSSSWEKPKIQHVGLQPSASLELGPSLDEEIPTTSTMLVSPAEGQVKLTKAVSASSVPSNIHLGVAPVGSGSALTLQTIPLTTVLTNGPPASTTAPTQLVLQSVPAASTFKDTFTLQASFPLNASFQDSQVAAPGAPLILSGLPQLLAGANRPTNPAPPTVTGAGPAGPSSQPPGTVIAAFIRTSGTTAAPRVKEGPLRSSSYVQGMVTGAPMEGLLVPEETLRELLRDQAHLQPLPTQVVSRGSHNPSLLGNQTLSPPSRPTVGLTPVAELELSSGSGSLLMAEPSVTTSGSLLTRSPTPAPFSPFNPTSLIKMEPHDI
sequence,measurement,setting,value
TTAAGT,binding signal,FLI1,"1.06 fold enrichment (6-mer frequency, TF over GST control)"
same,binding signal,ELK1,"1.3 fold enrichment (6-mer frequency, TF over GST control)"
same,binding signal,GABPA,"1.16 fold enrichment (6-mer frequency, TF over GST control)"
same,binding signal,ERG,"1.17 fold enrichment (6-mer frequency, TF over GST control)"
same,binding signal,ELF1,"1.19 fold enrichment (6-mer frequency, TF over GST control)"
same,binding signal,EHF,"1.15 fold enrichment (6-mer frequency, TF over GST control)"
same,binding signal,SPI1,"1.06 fold enrichment (6-mer frequency, TF over GST control)"
same,binding signal,SPIB,"1.2 fold enrichment (6-mer frequency, TF over GST control)"
same,binding signal,ELK3,"1.23 fold enrichment (6-mer frequency, TF over GST control)"
same,binding signal,FEV,"1.11 fold enrichment (6-mer frequency, TF over GST control)"
same,binding signal,ETV5,"1.15 fold enrichment (6-mer frequency, TF over GST control)"
same,binding signal,HSF1,"2 fold enrichment (6-mer frequency, TF over GST control)"
same,binding signal,SPIC,"1.25 fold enrichment (6-mer frequency, TF over GST control)"
same,binding signal,ELF4,"1.16 fold enrichment (6-mer frequency, TF over GST control)"
same,binding signal,ELK4,"1.03 fold enrichment (6-mer frequency, TF over GST control)"
same,binding signal,ETV2,"1.14 fold enrichment (6-mer frequency, TF over GST control)"
same,binding signal,ELF3,"1.26 fold enrichment (6-mer frequency, TF over GST control)"
same,binding signal,CRX,"3.27 fold enrichment (6-mer frequency, TF over GST control)"
same,binding signal,ETV1,"1.16 fold enrichment (6-mer frequency, TF over GST control)"
